Calls of active or inactive are those of the source. The rule behind the calls is not given here.
Molecular target: Protein kinase 7 (PK7), Plasmodium falciparum 3D7 (PF3D7_0213400) (UniProt Q7YTF7)
Test: inhibition of Plasmodium PK7 catalytic activity – biochemical, TCAMS antimalarial set, Kinase-Glo luminescence (AID 1159587)
Settings: recombinant PfPK7, Kinase-Glo ATP depletion luminescence

Chain of Protein kinase 7 (PK7), Plasmodium falciparum 3D7 (PF3D7_0213400) (Q7YTF7 1-343): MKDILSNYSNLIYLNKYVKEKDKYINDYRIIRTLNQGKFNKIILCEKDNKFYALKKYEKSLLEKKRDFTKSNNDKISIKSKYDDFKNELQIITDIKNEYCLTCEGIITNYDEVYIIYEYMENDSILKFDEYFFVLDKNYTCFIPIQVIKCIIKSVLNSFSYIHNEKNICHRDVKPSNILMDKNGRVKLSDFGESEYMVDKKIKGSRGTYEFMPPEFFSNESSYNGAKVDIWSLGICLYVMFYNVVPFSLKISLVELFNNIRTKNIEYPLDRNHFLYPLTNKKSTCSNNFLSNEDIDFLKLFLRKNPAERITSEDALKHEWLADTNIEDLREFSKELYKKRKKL

outcome, inactive:
CN1CCN(Cc2ccc(-c3cccc(-c4nc5ccccc5[nH]4)c3)cc2)CC1
CNCCCNCc1ccc(-c2ccc(F)c(Cl)c2)o1
Cc1ccc2nc(-c3cc(-c4ccc(OCc5ccccc5)cc4)cnc3N)[nH]c2c1
O=C(Nc1ccc(OC2CCN(Cc3ccccc3)C2)c(Cl)c1)c1ccc(F)cc1 (stereo not given)
Nc1nc2c(c(=O)[nH]1)CN(S(=O)(=O)c1ccc(C(=O)N[C@@H](CCC(=O)O)C(=O)O)cc1)CC2
CCc1cn2c3c(cc(C(=O)N[C@@H](Cc4ccccc4)[C@H](O)CNCC(C)C)cc13)N(C)S(=O)(=O)CC2
CCN1CCC(N2CCC(C(=O)Nc3cccc(-c4cccc(Cl)c4)c3)CC2)CC1
O=C(Nc1cccc(-c2ccc(-c3nc4ccccc4[nH]3)cc2)c1)c1cnn2cccnc12
COc1ccc2nc3cc(Cl)ccc3c(NCCCCN)c2c1
COc1ccc(CNc2nc(NCCc3ccccc3)c3cc(OC)c(OC)cc3n2)cc1OC
Cc1ccc(F)c(C(=O)Nc2cccc(-c3nn4ccccc4c3-c3ccnc(Nc4cccc(F)c4)n3)c2)c1F
CN(C)CCNC(=O)N1CCCN(c2ncnc3cc(-c4ccc(Cl)cc4)sc23)CC1
CCCC(C)Nc1nc(C)cc(N[C@@H](Cc2ccccc2)C(=O)NCCOc2ccccc2)n1 (stereo not given in full)
CCCc1cn2c3c(cc(C(=O)N[C@@H](Cc4ccccc4)[C@H](O)CNC4CCCCC4)cc13)N(C)S(=O)(=O)CC2
CC(CCCCCC(=O)Nc1ccc(CC(C)NCCc2cccc(Cl)c2)cc1)NCCc1cccc(Cl)c1 (stereo not given)
